Results on four compounds are retold here after ChEMBL document CHEMBL4513141, “CO-ADD screening of NIH (USA) - Clinical Collection” (2021).

As usually defined, the Inhibition is the relative decrease from the control value, in per cent.

Entries with a potency or affinity are not part of this list.

One assay concerns Klebsiella pneumoniae. As to conditions: Concentration 20 uM; ASSAY_TEST Inhibition of Bacterial Growth; detection method Absorption (OD600); MEDIA CAMHB; plate type 384well; NBS; CORNING #3640; time 18 hr.
Another assay has as its system Candida albicans. As to conditions: 20 µM.
The test system of the next assay is Cryptococcus neoformans. The note with it: Concentration 20 uM; ASSAY_TEST Inhibition of Fungal Growth; detection method Resazurin; Absorption (OD600-OD570); plate type 384well; NBS; CORNING #3640.

Regarding `N[C@@H]1CONC1=O` [CYCLOSERINE], the Inhibition in the assay with Klebsiella pneumoniae is 12%; with Candida albicans, 1.72%; in the assay with Cryptococcus neoformans it was -5.65%.

As for `CCc1ccc(CCOc2ccc(CC3SC(=O)NC3=O)cc2)nc1.Cl` (configuration not stated) [PIOGLITAZONE HYDROCHLORIDE], the figures for the Inhibition in the assay on Klebsiella pneumoniae, with Candida albicans and in the assay on Cryptococcus neoformans were 2.41%, 2.58% and -2.27%, respectively.

In the case of `O=C(C1CCCCC1)N1CC(=O)N2CCc3ccccc3C2C1` (configuration not stated) [PRAZIQUANTEL], the Inhibition in the assay on Klebsiella pneumoniae is 12.45%; in the assay on Candida albicans it was 5.72%; with Cryptococcus neoformans, -0.79%.

As to `CCC[C@@H]1C[C@@H](C(=O)N[C@@H]([C@H]2O[C@H](SC)[C@H](O)[C@@H](O)[C@H]2O)[C@@H](C)O)N(C)C1.Cl.O` [LINCOMYCIN HYDROCHLORIDE], the Inhibition was 17.37% with Klebsiella pneumoniae, 4.06% in the assay with Candida albicans and -3.42% in the assay with Cryptococcus neoformans.
